# Experimental data taken from PubChem BioAssay AID485313 (National Center for Advancing Translational Sciences (NCATS), 2010).
# The whole screen tested about 320,000 compounds, of which about 7,600 (2.4%) were called active. Another 3% or so got no clear call; they are omitted. The list comes from a sample in which actives are over-represented; it also holds similar structures and randomly drawn compounds. Unmarked numbers belong to inactive results. Calls follow the shape of the dose curve; as a rule, active = well fitted activation curve with a large enough effect; inconclusive = small, poorly fitted or top-dose-only effect; inactive = no such curve, though single readings can be large or run the other way.
# Experiment: qHTS Assay for NPC1 Promoter Activators; also: nearly all actives have a fitted effect of over 60% in size;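 as to activation: reporter is driven by a mutant NPC1 promoter; % of control where 0% means no effect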
# Conditions: Huh7 NPC1 promoter luciferase reporter, 24 h; series mostly up to 9.22 µM; activation: at the top concentration
# Outline: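 Luminescence from an NPC1 promoter-driven luciferase reporter in stably transfected Huh7 cells was measured after 24 h compound treatment at 37 °C, followed by 10 min ambient incubation with luciferase detection reagent.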
# Potency is read from the fitted curve at half-maximal effect.
Compound,activation,Potency
O=C(CSc1ncnc2sccc12)N1CCN(C(=O)c2cccs2)CC1,0.722%,
COc1cccc(/C=C/C(=O)Nc2ccc3c(c2)OCCO3)c1,,2510 nM (active)
COc1ccc(OCc2cccc(C(=O)N3CCCC3)c2)cc1,,447 nM (active)
O=C(Nc1nnc(C2CC2)s1)c1cc(Cl)sc1Cl,24.6%,
CCOC(=O)c1c(C)[nH]c(C2=NNC(=NC(C)COC)SC2)c1C (centres undefined),,1580 nM (active)
O=C(OCc1cc(=O)n2ccsc2n1)C1(c2ccc(Cl)cc2)CC1,1.14%,
CCNc1nc(NCC)nc(N/N=C/c2ccc(O)c(OC)c2)n1,0.366%,
O=C(c1ccc(F)cc1)n1cc(C(=S)N2CCOCC2)c2ccccc21,1.36%,
CCCN(CC1CC1)C(=S)NC(=O)c1ccccc1Br,-0.97%,
COc1ccc(CSc2nnnn2-c2ccc(O)cc2)cc1F,-1.66%,
CCOc1ccc(/C=N/Nc2nncc(-c3ccccc3)n2)cc1OC,0.357%,
Cc1ccc(NC(=O)C2(N3CCC3=O)CCCCC2)cc1,-6.24%,
COc1cc(NC(=O)c2cccs2)ccc1NC(=O)c1ccccc1Cl,-1.42%,
O=C(C(=O)N1CCc2ccccc2C1)N1CCc2ccccc2C1,3.15%,
COc1cc2ccccc2cc1C(=O)Nc1ccc(NC(=O)c2cccs2)cc1,-3.43%,
O=C(C[n+]1cc(Br)cc2ccccc21)c1ccc(F)cc1,-1.7%,
O=S(=O)(Nc1ccc(Cl)cn1)c1cnc(Cl)c(Br)c1,-2.47%,
CC1CCc2sc(C(=O)NCC(c3ccco3)N3CCCCC3)cc2C1 (centres undefined),-1.49%,
CCCCC/C=C/C1=CC(=O)C[C@H](c2ccc(Cl)cc2)C1,-8.4%,
Cc1ccccc1OCC(=O)Nc1ccc(S(=O)(=O)N2CCOCC2)cc1,-4.62%,
COc1ccc(C2/C(=C(/O)c3ccccc3)C(=O)C(=O)N2C)c(OC)c1 (centres undefined),-0.891%,
O=C(COc1ccc2oc3c(c2c1)CCCC3)Nc1ccccn1,,631 nM (active)
N/C(=N\OC(=O)c1cc(-c2ccccc2)nc2ccccc12)c1ccncc1,3.57%,

Compound,activation,Potency
COC(=O)c1c(NC(C)=O)sc(C(=O)Nc2ccccc2OC)c1C,-0.966%,
CCN1/C(=C/C(=S)Nc2ccccc2)Sc2ccccc21,,3980 nM (active)
CN(C)C(=O)c1ccc(NC(=O)COC(=O)c2cc3c(s2)CCCCC3)cc1,-5.23%,
COc1ccccc1Nc1nnc(SC(C)C(=O)NC2CC2)s1 (centres undefined),-1.22%,
O=C(NCc1cccnc1)c1cn(-c2ccccc2)nc1-c1cccs1,15.3%,
COc1ccc(C(=O)Nc2cccc(S(C)(=O)=O)c2)cc1,2.72%,
COn1c(-c2ccc(Cl)cc2Cl)nc2ncccc21,-1.68%,
CCN(CC(=O)Nc1ccc(OC)cc1)C(=O)c1ccc(=O)n(Cc2ccccc2)n1,-0.115%,
O=C(COC(=O)Cc1ccc(Br)cc1)Nc1ccc(N2CCOCC2)cc1,-1.47%,
O=C(NCCC1=CCCCC1)c1ccc(-n2cncn2)cc1,,3550 nM (active)
COc1ccc(NC(=O)CS(=O)(=O)c2ccccc2)cc1,22.2%,
O=C(NCc1ccccc1CN1CCCC1)c1cccc(S(=O)(=O)Nc2ccc(F)cc2)c1,-2.83%,
COc1cc(C(=O)OCC(=O)NC23CC4CC(CC(C4)C2)C3)cc(OC)c1OC,0.787%,
CC1CCCC(NC(=O)c2cc(-c3ccncc3)nc3ccccc23)C1C (centres undefined),4.76%,
O=C(O)C1CCN(C(=O)OCc2ccccc2)CC1,,2000 nM (active)
Cc1cccc(-c2noc(-c3ccc(F)cc3)n2)c1,,100 nM (active)
O=c1[nH]c2cccnc2n1-c1ccc([N+](=O)[O-])cc1,2.63%,
Cn1nc(-c2ccccc2)c2cc([N+](=O)[O-])ccc21,3.87%,
CSCCC(NC(=O)c1ccccc1)C(=O)N1CCN(Cc2ccc(Cl)cc2)CC1 (centres undefined),-5.73%,
CCc1ccc(NC(=O)Cn2ncn3c(cc4ccccc43)c2=O)cc1,-5.3%,
CCCOc1ccc(C(=O)NCCc2ccccc2)cc1,,447 nM (active)
Cc1cc(/C=C2/NC(=O)NC2=O)c(C)n1-c1cccnc1,1.57%,
O=C(CSc1nnc2n1CCCN2)c1ccccc1,24.4%,

Compound,activation,Potency
COc1ccccc1C(=O)Nc1ccc(C)c(S(=O)(=O)N2CCCCC2)c1,-2.07%,
CN(C(=O)CN1C(=O)/C(=C/c2ccc(Cl)cc2)SC1=S)C1CCS(=O)(=O)C1 (centres undefined),-6.81%,
N#CC(=C1CCCC1)c1nc(-c2ccc(Cl)cc2)cs1,,2510 nM (active)
CN(C)S(=O)(=O)c1cccc(NC(=O)COc2ccc3ccccc3c2)c1,-1.39%,
O=C(O[C@H]1[C@H](Cc2ccccc2)NS(=O)(=O)[C@H]2C[C@@H]3C=C[C@]12O3)c1ccc([N+](=O)[O-])cc1,-3.6%,
Cn1nccc1NS(=O)(=O)c1ccc(F)cc1,,0.3 nM (active)
CCOc1ccc(N/C=C/C(=O)c2cc(OC)c(OC)c(OC)c2)cc1,-10.5%,
O=C(Nc1nnc(C2CC2)s1)c1ccccn1,,1120 nM (active)
c1ccc2sc(NN=C3CCCC3)nc2c1,,1410 nM (active)
CCOc1ccc(NC(=O)CN(C)C(=O)CSc2ccccc2)cc1OCC,-2.46%,
O=C(NC1=NCCS1)c1ccc(Cl)s1,,2510 nM (active)
Cc1ccccc1-n1c(C)cc(/C=C2\NC(=O)NC2=O)c1C,,3550 nM (active)
Nc1cccc(CCc2nc3ccccc3[nH]2)c1,3.82%,
COc1ccc(C)cc1NC(=O)CCCN1C(=O)NC(C)(C)C1=O,-6.41%,
CC(NCc1ccccc1OC1CCCC1)c1ccccc1 (centres undefined),-1.56%,
O=C(/C=C/c1ccco1)NC(=S)Nc1ccccc1Br,-4.13%,
COc1ccccc1N1CCN(/N=C\C(Br)=C\c2ccccc2)CC1,26.2%,
COc1cccc(CNC(=O)CN2C(=O)NC(Cc3ccccc3)(c3ccccc3)C2=O)c1 (centres undefined),-5.69%,
O=C1Cc2cc(S(=O)(=O)Nc3cccc(F)c3)ccc2N1,-2.73%,
CC(C)(Oc1ccc(Cl)cc1)C(=O)OCC(=O)NCCc1ccc(S(N)(=O)=O)cc1,-3.7%,
O=C(Nc1ccc(NC(=O)c2cccs2)cc1)c1ccc2ccccc2c1,0.298%,
CC(=NCc1ccco1)C1=C(O)c2ccccc2C1=O,8.33%,
CCN(CC)CCCNC(=S)N(CCO)Cc1cc2cc3c(cc2[nH]c1=O)OCO3,-0.386%,

Compound,activation,Potency
CCOC(=O)c1cc2c(nc1NC(=S)Nc1ccccc1)CC(C)(CC)OC2 (centres undefined),0.619%,
CC(=O)c1c(C)[nH]c(C(=O)OCC(=O)Nc2c(C)cccc2C)c1C,-10.2%,
COc1ccc(S(=O)(=O)N2CCN(CC(=O)NCC3(N4CCOCC4)CCCCC3)CC2)cc1,-1.5%,
Cc1cccc(NC(=O)Nc2ccc(OCc3ccccc3)cc2)n1,1.29%,
COc1ccc(C(=O)N2CCN(c3ncccn3)CC2)cc1S(=O)(=O)N1CCOCC1,-2.21% [at 1.84 µM],
CC(C)C(=O)Nc1ccc2c(c1)oc1ccccc12,,3550 nM (active)
O=c1c2cc(-c3ccccc3)sc2nc2n1N=C(c1cccs1)CS2,,3160 nM (active)
COc1ccc(C(=O)OC(C)C(=O)NC2CCCC2)cc1S(=O)(=O)N1CCOCC1 (centres undefined),-1.48%,
CCC(C)N(C(=O)CSc1nnnn1-c1ccccc1OC)C1CCS(=O)(=O)C1 (centres undefined),4.75%,
Cc1ccc(NC(=O)Nc2ccc3oc(C)nc3c2)cc1,,1120 nM (active)
O=C(CSc1nnc(Nc2ccccc2F)s1)NC1CCCC1,4.95%,
CC(=O)Nc1ccc(NC(=O)COc2ccc(-c3ccccc3)cc2)cc1,4.85%,
CC(=O)c1ccc(N2CCN(CC(O)c3ccccc3)CC2)cc1 (centres undefined),-7.6%,
COc1ccc(NC(=O)CC2SC(N3CCCCC3)=NC2=O)cc1OC (centres undefined),-0.702%,
O=C(CNS(=O)(=O)c1ccc2ccccc2c1)Nc1ccc(F)c(F)c1F,-5.75%,
CCc1nc(Nc2ccc(NC(C)=O)cc2)c2oc3ccccc3c2n1,4.77%,
CC(=O)c1sc(NC(=O)c2ccc(C)cc2)nc1C,,1580 nM (active)
Cn1c(SCC(=O)Nc2nccs2)nnc1-c1cccnc1,-0.463%,
Cc1cc(C(=O)Nc2ccc(C)c(S(=O)(=O)N3CCOCC3)c2)c2ccccc2n1,-1.87%,
Cc1cccc(NS(=O)(=O)c2ccc(C)c(C(=O)NCC(c3ccccc3)N(C)C)c2)c1 (centres undefined),-5.65%,
O=C(Cn1c(-c2ccc(Cl)cc2)noc1=O)N1CCN(c2ccccc2F)CC1,-2.91%,
Cc1occc1-c1nnc(SCC(=O)NC2CCCCC2)o1,-1.6%,
COC(=O)C1CCN(C(=O)c2cc(=O)[nH]c3ccccc23)CC1,-6.71%,

Compound,activation,Potency
CCc1ccc(N(CC(=O)NCc2cccnc2)S(=O)(=O)c2ccccc2)cc1,,2820 nM (active)
O=C(/C=C(O)/C=C/c1ccc(O)cc1)/C=C/c1ccc(O)cc1,-3.04%,
NS(=O)(=O)c1ccccc1NC(=O)c1c(O)c2ccccc2[nH]c1=O,,562 nM (active)
CCOC(=O)C1CCN(C(=O)c2cccc(S(=O)(=O)N(CC)c3ccccc3)c2)CC1,-2.25%,
CC(=O)c1cc(C#N)c(N2CC(C)OC(C)C2)nc1C (centres undefined),0.589%,
CN(CC(=O)Nc1ccc(Cl)c(C(F)(F)F)c1)C(=O)CCC(=O)c1ccccc1,-3.21%,
O=C(N/N=C/c1ccc2c(c1)OCO2)C(=O)N1CCCC1,26.8%,
O=C(NCCc1ccc(F)cc1)c1ccc2nccnc2c1,,1780 nM (active)
Cc1ccc(/C=C/C(=O)OCC(=O)NCc2ccc(Cl)cc2)o1,-3.5%,
CCCCCCCCCCOC(=O)C[N+](C)(C)CC1CCCCC1O (centres undefined),2.03%,
COc1ccc(Cn2c(=S)[nH]c3cc(C(=O)N4CCCCC4)ccc3c2=O)cc1,13.8%,
O=C(CSc1nc2ncccc2[nH]1)Nc1ccc2c(c1)OCCO2,11.2%,
Cc1c(C(C)CCCO)oc(=O)c2c1Oc1c(C)c(C(C)C[C@@H](C)O)oc(=O)c1C2 (some centres undefined),1.57%,
Cc1ccc(S(=O)(=O)N2CCCCC2)cc1C(=O)N1CCN(CCO)CC1,-1.62%,
Cc1ccc(NC(=O)CCCNC(=O)c2ccc(Cl)cc2)cc1S(=O)(=O)N1CCOCC1,0.719%,
CCOC(=O)[C@@H]1[C@H]2COc3ccc(Br)cc3[C@H]2N2C(=O)N(c3ccc(Cl)cc3)C(=O)[C@@]12C,-2.71%,
CC(=O)c1sc(N)nc1C,-6.08%,
Cc1nc(-c2ccccc2)sc1C(=O)/C=C/N(C)C,,2820 nM (active)
CCOc1cc(NC(=O)Nc2ccccc2)c(OCC)cc1NC(=O)CC,-0.529%,
CCCc1nc2ccccc2c(=O)n1NC(=O)c1c(O)c2ccccc2[nH]c1=O,-0.169%,
c1csc(-c2nc(-c3ccncc3)no2)c1,,3160 nM (active)
CCN(CC)C(CNC(=O)CSc1nnnn1-c1cccc(F)c1)c1ccco1 (centres undefined),-0.632%,
